tim10-1 inh: tim10-1 yeast growth inhibition; S. cerevisiae tim10-1 ts strain growth, BacTiter-Glo, 24 h; inhibition, % at 20 µM; 330,000 tested, 2.2% active; AID 463190;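 active = inhibition of at least 40%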;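 also: mutant grown at 25 °C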
NALP1 yeast inh: NALP1 inhibition; S. cerevisiae NALP1/ASC/caspase-1 growth, X-gal OD620, 72 h; inhibition, % at 10 µM; 280,000 tested, 0.61% active; AID 2071; in the data active = inhibition mostly above about 24%, no sharp cut-off; inactive = mostly below about 32%
TIM10 inh: growth inhibitors of TIM10 yeast strain | S. cerevisiae TIM10 strain growth, BacTiter-Glo luminescence, 24 h | inhibition, % at 10 µM | 330,000 tested, 1.4% active;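 active = inhibition of 40% or more at the single tested concentration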;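 also: wild-type TIM10 isogenic control strain grown at permissive 25 °C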
V-ATPase pH: yeast V-ATPase proton transport regulation by pHLuorin; response, % at 10 µM; 350,000 tested, 0.37% active; S. cerevisiae, pHLuorin cytosolic pH fluorescence; in the data active = response mostly above about 7.3%, no sharp cut-off; inactive = mostly below about 5.4%; also: actives read high
tim23-1 inh: tim23-1 yeast growth inhibition | 330,000 tested, 1.3% active | S. cerevisiae tim23-1 growth, BacTiter-Glo luminescence, 24 h | AID 463212 | inhibition, % at 20 µM;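 active = growth inhibition of the mutant yeast at or above 50%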;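 also: temperature-sensitive mutant grown at 25 °C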
NLRP3 yeast inh: inhibitors of NALP3 inflammasome in yeast; Yeast reconstituted NLRP3/ASC/caspase-1, beta-gal luminescence, 24 h; inhibition, % at 10 µM; 330,000 tested, 0.39% active; AID 2825;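 active = inhibition of 50% or more; inactive = inhibition below 50%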
tim10-1 confirm: confirmation of tim10-1 mutant yeast growth inhibitors | S. cerevisiae tim10-1 ts strain growth, BacTiter-Glo, 24 h | shares compounds with tim10-1 inh | inhibition, % at 20 µM | 7,400 tested, 56% active;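 active = inhibition of yeast growth at or above a set limit in either of two repeat tests at 20 µM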;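 also: tim10-1 mutant grown at permissive 25 °C to find synthetic lethal compounds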
Numbers stand for hits; . = inactive; / = no result shown. Shown are actives, neighbours in structure and some others; about 4.2% of the full set was active somewhere.

SMILES	tim10-1 inh	NALP1 yeast inh	TIM10 inh	V-ATPase pH	tim23-1 inh	NLRP3 yeast inh	tim10-1 confirm
O=C(c1ccccc1F)N1CCN(S(=O)(=O)c2ccc3ccccc3c2)CC1	.	.	.	.	.	.	/
CN(Cc1ncc[nH]1)C(=O)c1cc(COc2c(F)cccc2F)on1	.	.	.	.	.	.	/
O=C1CCCCC1Sc1nnc(Cc2cccs2)n1CCc1ccccc1 (centres undefined)	45	.	.	.	.	.	.
COc1ccc(NC(=O)N2CCCc3cc(C)ccc32)c(OC)c1	.	.	.	.	.	.	/
Nc1nc(SCC(=O)Nc2cc(C(F)(F)F)ccc2N2CCOCC2)n[nH]1	.	.	.	.	.	.	/
O=C(Nc1ccc2ccccc2c1)c1cccnc1	.	.	.	.	.	.	/
Cc1cc(F)ccc1NC(=O)C1CCN(C(=O)Nc2ccccc2)CC1	.	/	.	.	.	.	/
COc1ccc(CN(CC2CCCO2)C(=O)c2cc3sccc3n2C)c(OC)c1 (centres undefined)	45.3	.	.	.	.	.	.
CCc1ccc(C(=O)c2oc3nc(C)cc(C)c3c2N)cc1	45	.	.	.	.	.	33
Cc1ccc2[nH]c3c(=O)n4c(nc3c2c1)SCC4	45.0	.	.	.	.	.	.
O=C(Cn1nc2n(c1=O)-c1ccccc1SC2)N/N=C/c1ccncc1	.	/	.	.	.	.	/
Cc1nc(-c2ccccc2)sc1-c1n[nH]c(=S)n1C	47.8	.	.	.	.	.	.
CC(C)=CCC/C(C)=C/CNC(=O)C[C@H]1C[C@H](C(=O)N2CCOCC2)[C@@]2(C)c3[nH]c4ccc(Cl)cc4c3CCN2C1=O	.	/	.	.	.	/	/
Cc1nn(-c2ccc(F)cc2)c(Cl)c1/C=C1\C(=O)Nc2ccccc21	54.1	.	.	.	.	.	40.6
COc1cc(OC)c(C(=O)Oc2ccc3c(c2)OCO3)cc1OC	.	.	.	.	.	.	/
Cc1ccc(Sc2ccc([N+](=O)[O-])cc2[N+](=O)[O-])nc1	40.3	.	.	.	.	.	37.3
COC1=CC(=O)C(O)=C(CCCCCCC/C=C/CCCCCCCC2=C(O)C(=O)C=C(OC)C2=O)C1=O	43.0	/	.	.	.	.	37.8
COc1ccccc1NC(=O)c1ccccc1C(=O)Nc1ccccc1OC	.	.	.	.	.	.	/
Cc1cccc(/C(N)=N/OC(=O)COc2ccc(Cl)cc2)c1	50	.	.	.	.	.	46
O=C(CN1CCN(S(=O)(=O)c2ccc(Br)cc2)CC1)N/N=C/c1ccc(Br)s1	43.6	.	.	.	.	.	36.0
COc1ccccc1C(=O)Nc1nnc(SCC(=O)Nc2ccc3c(c2)oc2ccccc23)s1	.	.	.	.	.	.	/
COc1cc(OC)cc(C(=O)Nc2nc(CC(=O)NCc3ccc(F)cc3)cs2)c1	.	/	.	.	.	.	/
O=C(CCN1C(=O)c2ccccc2C1=O)NC(=S)Nc1ccccc1	.	.	.	.	.	.	/
CCCn1c(-c2cccs2)nc2ccccc21	41	.	.	.	.	.	.
CCCn1c(=O)c(C(=O)NCc2ccccc2OC)c(O)c2ccccc21	.	.	.	.	.	.	/
SMILES	tim10-1 inh	NALP1 yeast inh	TIM10 inh	V-ATPase pH	tim23-1 inh	NLRP3 yeast inh	tim10-1 confirm
CC(NC(=O)CC(c1ccccc1)c1cc(Cl)ccc1O)c1ccccc1 (centres undefined)	/	.	/	.	/	/	/
N/C(=N\OC(=O)CCCc1ccccc1)c1ccccc1	44.9	.	.	.	.	.	43.7
CN(CC(=O)Nc1ccc(S(=O)(=O)N2CCCC2)cc1)Cc1ccc(Cl)cc1Cl	46.2	.	.	.	.	.	.
CC1=CC(C)(C)Nc2ccc(OC(=O)CCN3C(=O)c4ccccc4C3=O)cc21	40.4	.	.	.	.	.	32.0
O=C(CSc1nc2ccccc2[nH]1)N1c2ccccc2Sc2ccccc21	45.5	.	.	.	.	.	.
COc1ccc(Nc2ccccc2N)cc1	47.2	.	.	.	.	.	.
COCCNC(=O)CC(NS(=O)(=O)c1ccc(NC(C)=O)cc1)C(C)C (centres undefined)	.	.	.	.	.	.	/
CCC(C)[C@H](NC(=O)N1CCCCC1)C(=O)OC (some centres undefined)	.	/	.	.	.	.	/
Cc1sc(N)nc1C12CC3CC(CC(C3)C1)C2	46	.	.	.	.	.	.
O=C(CS(=O)(=O)c1ccccc1)Nc1nc(-c2ccccc2)cs1	47.3	.	.	.	.	.	40.4
O=C(CSc1nnc2n1CCCN2)c1ccc(Cl)cc1	.	.	.	.	.	.	/
O=C(O)c1cccc(-n2sc3ccccc3c2=O)c1	.	/	.	.	.	.	/
Cc1cc(=O)oc2cc(OC(=O)CCCCCN3C(=O)c4ccccc4C3=O)ccc12	48.7	.	.	.	.	.	42.9
O=C(CSc1nc2ccccc2n1S(=O)(=O)c1cccc([N+](=O)[O-])c1)NCCc1ccccc1	.	.	.	.	.	.	/
O=C(Nc1ccccc1)N1N=C(c2cccs2)CC1c1cccs1 (centres undefined)	.	.	.	.	.	.	/
CC1C2CC(C(CN(C)C)/C2=N/O)C1(C)C (centres undefined)	44	.	.	.	.	.	.
COc1ccc(-c2c(C)nn3c(NC4CCCC4)cc(C)nc23)cc1OC	44	.	.	.	.	.	.
CCn1cc(C(=O)NCCc2ccccc2C)c(=O)c2ccc(C)nc21	.	.	.	.	.	.	/
C[C@@H]1CC=C[C@H]2[C@H]1C(=O)N(Cc1ccccc1)[C@H]2c1ccc(-c2ccoc2)cc1F	41.2	.	.	.	.	.	36.0
CCCCc1ccc(NC(=S)Nc2ccc(Nc3ccc(OC)cc3)cc2)cc1	45.2	.	.	.	.	.	35.4
O=C(NC1CCCc2ccccc21)C1CCCN(S(=O)(=O)c2cnc[nH]2)C1 (centres undefined)	.	.	.	.	.	.	/
O=C1CN(C(=O)c2c(F)cccc2F)C(c2ccc(F)cc2)c2cc(Br)ccc2N1 (centres undefined)	41.2	.	.	.	.	.	29.5
Cc1ccc(OCc2nnc(SCc3nc4ccccc4[nH]3)n2Cc2ccco2)cc1	.	.	.	.	.	.	/
COc1ccccc1C(=O)Nc1c(C)cc(Br)cc1C	.	.	.	.	.	.	/
O=c1cc(-c2ccccc2)nc(N2CCN(Cc3ccccc3)CC2)[nH]1	.	/	.	.	.	.	/

Compound activity from PubChem.
